# Reference: PubChem BioAssay AID1508649 (National Center for Advancing Translational Sciences (NCATS), 2021)
# The campaign covered roughly 43,000 compounds. About 830 (1.9%) were called active. Not shown: some 30% with an inconclusive outcome. Many of the other results were omitted from the sample, so actives are more common in it than they were. Values without a mark were called inactive. Rule for the calls: active = clear falling dose curves in both reporters; inconclusive = both reporters move, but less clearly or upward; inactive = either reporter flat; the % is the NLuc reporter signal.
# Assay: Cell-based coincidence reporter assay to measure PMP22 gene transcription in S16 Pmp22-F2sN cells - Primary screen
# Settings: S16 Pmp22-F2sN Schwann cells (luciferase reporters placed in the Pmp22 gene), FLuc/NLuc coincidence luminescence, 24 h; series mostly up to 57.5 µM; activity change, negative = inhibition: at the top concentration
# Text: Assay Provider: Jim Inglese Ph.D. National Center for Advancing Translational Science, National Institutes of Health, Rockville, MD CMT is a heterogeneous group of neurological disorders that affect approximately 1 in 2,500 people. In particular, the most common form of CMT, CMT1A is genetically linked to the duplication of the PMP22 gene which leads to Schwann cell overexpression, thus manifesting itself as a typical case of dose-sensitive diseases. To identify small molecule compounds that can mediate the expression of PMP22 we developed a phenotypic assay screening strategy by utilizing genome editing techniques to construct Schwann cell lines containing novel reporter technology to monitor the transcriptional or translational regulation of PMP22. For high sensitivity we use a bioluminescent reporter system embedded in the 3' UTR of the PMP22 gene (S16(c9) Pmp22-F2sN) to identify compounds that inhibit gene expression. […] We can further discriminate the effect of all transcriptionally active molecules on PMP22 translation or stability with an assay that incorporates a short NLuc peptide (HiBiT) at the C-terminus of expressed PMP22 (S16(f8) PMP22-HiBiT) allowing alpha complementation and luminescence detection of membrane-associated PMP22 protein. These assays were screened against the NCATS Sytravon Library Collection. Miniaturization of these assays to 1536-well plate format for quantitative high throughput screening (qHTS) yielded rich data sets immediately from the qHTS assay (S16(c9) Pmp22-F2sN), when compared with data from a cell viability assay (Cell TiterGlo) to identify compounds that decreased the output signals through cellular toxicity to streamline the selection process of actives for subsequent characterization using the HiBiT assay (S16(f8) PMP22-HiBiT).
# Cell-based coincidence reporter assay to measure PMP22 gene transcription in S16 Pmp22-F2sN cells PROTOCOL TABLE (format as described by Inglese J, Shamu CE and Guy RK. 2007) SEQUENCE No. (e.g., 1, 2, 3, etc.); […] (e.g., Cells, Incubation, Reagent, etc.); VALUE and DESCRIPTION. 1. Cells. Add 500-1,000 cells in 4 uL in growth media (DMEM High Glucose, No Phenol Red media + 10% heat-inactivated FBS + 1% Pen/Strep supplemented media) per well into Greiner 1536-well white/solid bottom high base, TC-treated plates. 2. Compounds. Library compounds and controls added at 23nL per well, transferred by Pin Tool. 3. Incubation. Incubate plates at 37C, 5% CO2, 95% RH for 24 h. 4. Reagent. Add 3.5uL Nano-Glo Dual-Luciferase Reporter Assay System reagent 1: Lysis and FLuc reagent per well of Greiner 1536-well plates. 5. Incubation. Incubate plates at room temperature for 10 min., protect from light. 6. Detector. FLuc luminescence measured using CCD-based camera (Viewlux). 7. Reagent. Add 3.5uL Nano-Glo Dual-Luciferase Reporter Assay System reagent 2: Stop&Glo reagent per well of Greiner 1536-well plates. 8. Incubation. Incubate plates at room temperature for 10 min., protect from light. 9. Detector. NLuc luminescence measured using CCD-based camera (Viewlux). NOTES (numbers refer to Sequence numbers above; values are from representative experiments) 6. Luminescence Read #1 (FLuc): Clear filter; Exposure = 10 sec, Gain = High, Speed = Slow, Binning = 2X 9. Luminescence Read #2 (NLuc): Clear filter; Exposure = 1 sec, Gain = High, Speed = Slow, Binning = 2X REFERENCES: 1. Inglese J, Shamu CE and Guy RK, Reporting data from high throughput screening of small molecule libraries, Nature Chemical Biology, 2007, 3(8): 438-441. doi.org/10.1038/nchembio0807-438 2. Yasgar A, Shinn P, Jadhav A, Auld DS, Michael S, Zheng W, Austin CP, Inglese J and Simeonov A, Compound Management for Quantitative High-Throughput Screening. J. Assoc. Lab. Auto., 2008, 13: 79-89. doi: 10.1016/j.jala.2007.12.004
# % is set by controls: 0 for no effect and ±100 for the full control effect; potency is the fitted concentration of half-maximal effect.
SMILES,"activity change, negative = inhibition",Potency
O=C(CSc1nccn1Cc1ccc(F)cc1)NCc1ccccc1,0.174%,–
CCc1ccc2oc(-c3ccc(C)c(NC(=O)/C=C/c4ccco4)c3)nc2c1,-6.73%,–
CCN(CCCNC(=O)c1c(C)oc2ncn(CC(C)C)c(=O)c12)Cc1ccccc1,-18.5%,–
COc1ccc(-c2nn3c(-c4ccc(OC)cc4)nnc3c3ccccc23)cc1,2.98%,–
COc1ccc(Cn2ccnc2SCC(=O)Nc2ccc3c(c2)OCO3)cc1,-13%,–
CCS(=O)(=O)c1ncc(N(Cc2ccc(F)cc2)Cc2ccco2)c(C(=O)Nc2cc(C)ccc2C)n1,1.94%,–
COc1cccc(C(=O)NC2(C(F)(F)F)C(=O)Nc3c2c(=O)[nH]c(=O)n3-c2ccc(C)cc2)c1 (stereo not given),-20.3%,–
COc1cccc(N2CCN(S(=O)(=O)c3ccc4c(c3)CCCN4C(C)=O)CC2)c1,-20.8%,–
Cc1ccc(-c2cc(C(F)(F)F)c(C#N)c(SCC(=O)Nc3ccccc3)n2)cc1,3.61%,–
Fc1ccc(-c2nc(Nc3cccc(Cl)c3)nc3c2COc2ccccc2-3)cc1,1.62%,–
Cc1ccc2nc(COc3cccc(NC(=O)Nc4ccc(C)c(Cl)c4)c3)cc(=O)n2c1,-3.59%,–
CCOC(=O)c1cc(OC(=O)c2ccccc2Cl)n(-c2ccccc2)n1,-11.1%,–
O=C(Cn1ncc2c3ccccc3n(Cc3ccccc3)c2c1=O)NCc1ccccn1,-17.6%,–
CCC1=Nc2cc(C(=O)NCCCOC(C)C)ccc2Sc2ccc(C)cc21,–,8.54 µM (active)
O=C(CCS(=O)(=O)c1ccccc1)N(Cc1cccnc1)c1nc2c(F)cccc2s1,–,10.6 µM (active)
COc1ccc(OC)c(CCNC(=O)CCCn2c(=O)c3cccn3c3cccnc32)c1,-47.8%,–
O=C(c1ccc2c(c1)N(Cc1ccc(F)cc1)C(=O)c1ccccc1S2(=O)=O)N1CCN(c2ccccn2)CC1,–,15.6 µM (active)
Cc1cccc(Nc2nc(C)nc(N)c2S(=O)(=O)c2ccccc2)c1,-24.8%,–
CC1=C(C(=O)OCc2ccc(C)cc2)C(c2ccccc2Cl)CC(=O)N1 (stereo not given),14%,–
O=C(CN1C(=O)CCn2nc(-c3ccccc3)cc21)NCc1ccccc1,-8.68%,–
O=C(NCCCc1ccccc1)c1ccc2c(c1)sc1nc(-c3ccc(F)cc3)cn12,-12.4%,–
COc1ccccc1-c1cc(C(F)(F)F)nc(S(=O)(=O)CCCC(=O)Nc2cc(C)ccc2O)n1,-12.6%,–
CCOc1ccc(N(Cc2ccccc2)C(=O)c2nc(S(C)(=O)=O)ncc2Cl)cc1,–,1.5 µM (active)
Cc1ccc2sc(N(Cc3cccnc3)C(=O)C3COc4ccccc4O3)nc2c1C (stereo not given),-67.6%,–

SMILES,"activity change, negative = inhibition",Potency
COc1ccc(-c2cc(C(=O)NCc3cc(OC)c(OC)c(OC)c3)[nH]n2)cc1,-8.61%,–
CCCCOc1ccc(CN2C(=O)C(=O)c3cc(Br)cc(C)c32)cc1OC,–,4.5 µM (active)
CCc1ccc(NC(=O)c2nn(-c3ccc(C)cc3)c(=O)n(C)c2=O)cc1,4.83%,–
CCOc1ccc(CNCc2c(C(=O)O)c(C)n(Cc3cccc(OC)c3)c2C)cc1OC,-23.9%,–
Cc1cc(C)nc(NS(=O)(=O)c2ccc(NC(=O)c3cc(=O)c4ccc(C)c(C)c4o3)cc2)n1,-33.5%,–
CCOc1ccc(N(CC)C(=O)C2CCN(S(=O)(=O)c3cccc4nonc34)CC2)cc1,-35.2%,–
CCSc1ncc(Cl)c(C(=O)Nc2cc(C)ccc2C)n1,4.67%,–
O=C(CCCn1c(=O)c2cccn2c2cccnc21)NCc1ccc(F)cc1,–,17.9 µM (active)
CC(=O)N1CCCc2cc(S(=O)(=O)N3CCCC(C(=O)NCc4ccc(Cl)cc4)C3)ccc21 (stereo not given),-50.4%,–
COc1cccc(C(=O)Nc2ccc3nc4n(c(=O)c3c2)CCCCC4)c1,-16.8%,–
CCOc1ccc(NC(=O)C2CCN(S(=O)(=O)c3cc(-c4noc(C)n4)ccc3C)CC2)cc1,-42.5%,–
CCc1ccc(S(=O)(=O)n2ccnc2)cc1,0.251%,–
Cc1ccc(CNC(=O)CSc2c3c(nc4cc(Cl)ccc24)CCCC3)cc1,-14.6%,–
CCOCCCNC(=O)c1cc2c(=O)n3ccccc3nc2s1,-12.9%,–
CCC(C(=O)Nc1cccc(-c2nc3cccnc3s2)c1C)c1ccccc1 (stereo not given),-37.5%,–
Cc1ccc(C)c(N2CCN(Cc3nnc(-c4ccccc4)o3)CC2)c1,-22.9%,–
CCOC(=O)c1[nH]c(C)c(CCC(=O)N2CCN(c3ccccc3)CC2)c1C,-2.38%,–
COc1cccc(CNC(=O)c2nnn(CC(=O)Nc3cc(Cl)ccc3C)c2N)c1,-26.4%,–
CCCCOc1ccc(Cn2c(=O)oc3ccc(C)cc32)cc1OC,-12.8%,–
Cc1nnc(N2CCCC(C(=O)NCCN(C)C)C2)c2nn(-c3ccccc3)c(C)c12 (stereo not given),-57.6%,–
Cc1ccc(F)cc1NC(=O)CCSc1nc(-c2ccco2)cc(C(F)(F)F)n1,9.36%,–
Cc1cc(C)c(NC(=O)CSc2nc3ccncc3[nH]2)c(C)c1,-45.4%,–
CCn1cc(C(=O)NCc2ccc(C)cc2)c(=O)c2cc(S(=O)(=O)N3CCc4ccccc4C3)ccc21,0.357%,–
Cc1c(Cl)cccc1NC(=O)N1CCN(C(=O)c2nsc3ccccc23)CC1,6.76%,–

SMILES,"activity change, negative = inhibition",Potency
COc1ccccc1CNC(=O)Cn1nc(C)c2nn(-c3ccc(Cl)cc3)c(C)c2c1=O,-3.87%,–
CCCn1c2ccccc2c2cnn(CC(=O)N3CCCC(C(=O)OCC)C3)c(=O)c21 (stereo not given),-19.6%,–
Cc1ccc(NC(=O)Cn2cnc3nc4c(cc3c2=O)CCCC4)cc1Cl,23.1%,–
CCOC(=O)c1ccc(NC(=O)CSc2nc3c([nH]c4ccccc43)c(=O)n2C)cc1,–,14.1 µM (active)
CCCn1c2ccccc2c2cnn(CC(=O)NCC3CCN(Cc4ccc(C)cc4)CC3)c(=O)c21,–,18.9 µM (active)
CCN(CC)C(=O)CSc1nc2ccsc2c(=O)n1Cc1ccccc1Cl,-22.1%,–
COc1cc(NC(=O)c2nc3ccccc3nc2C)cc(OC)c1OC,-18.9%,–
CC(=O)N1CCCc2cc(S(=O)(=O)N3CCCC(C(=O)N4CCN(c5cccc(Cl)c5)CC4)C3)ccc21 (stereo not given),–,10 µM (active)
COc1ccc(OC)c(-n2nnc(-c3nc(-c4cc(OC)c(OC)c(OC)c4)no3)c2C)c1,-0.737%,–
Cc1cc2oc(C(=O)N(Cc3ccc(Cl)cc3)Cc3ccco3)c(C)c2cc1Cl,-4.49%,–
CCCCS(=O)(=O)c1oc(-c2cccs2)nc1S(=O)(=O)c1ccccc1,–,1.82 µM (active)
Cc1c(Cl)cccc1NC(=O)Cn1cc(C(=O)c2cccs2)c2ccccc21,–,8.91 µM (active)
Cc1ccccc1CNC(=O)Cn1c(C)c2cnn(-c3ccccc3)c(=O)c2c1C,-12.3%,–
COc1cccc(NC(=O)N2CCN(C(=O)c3nsc4ccccc34)CC2)c1,-15.2%,–
CC1=C(C(=O)OCc2ccc(C)cc2)C(c2c(Cl)cccc2Cl)CC(=O)N1 (stereo not given),-9.76%,–
CCCN1C(=O)C(O)(CC(=O)c2ccc(CC)cc2)c2cc(Br)ccc21 (stereo not given),–,12.6 µM (active)
COc1ccccc1-c1cc(C(F)(F)F)nc(S(=O)(=O)CCCC(=O)Nc2ccc(F)cc2F)n1,–,11.3 µM (active)
CCC(=O)Nc1ccc(C)cc1-c1nc2ccccc2n(Cc2ccccc2)c1=O,1.15%,–
Cc1ccccc1C(=O)Nc1sc2c(c1C(=O)N1CCC(C)CC1)CCCC2,-10.7%,–
COCC(C)NS(=O)(=O)c1ccc(N2CCCCS2(=O)=O)cc1 (stereo not given),-17.4%,–
COC(=O)c1cc2occc2n1Cc1nc(-c2ccc(C)cc2)oc1C,-7.42%,–
Cc1ccc(C)c(N2CCN(C(=O)CCc3c(C)nc4c(c3C)c(=O)n(C)c(=O)n4C)CC2)c1,-34.2%,–
O=S(=O)(Nc1ccc2nc(-c3cccc(Cl)c3)oc2c1)c1ccccc1,-19.7%,–
CCc1ccccc1NC(=O)Cc1cn(C)c2ccccc12,-23.8%,–

SMILES,"activity change, negative = inhibition",Potency
COc1cc2c(cc1OC)C(COc1ccc(F)cc1)N(C(=O)c1ccccc1F)CC2 (stereo not given),0.344%,–
CCS(=O)(=O)c1nc(S(=O)(=O)c2ccc(C)cc2)c(NCc2ccc(Cl)cc2)s1,-7.32%,–
COc1cc(C(=O)N2CCC(c3ccncc3)CC2)cc(OC)c1OC,-7.79%,–
COc1ccccc1CNC(=O)C(=O)NCC(c1ccco1)S(=O)(=O)c1ccc(F)cc1 (stereo not given),-28.9%,–
CCc1ccc(NC(=O)CN2CCSc3ccc(S(=O)(=O)N4CCCC4)cc32)cc1,–,17 µM (active)
CCOc1ccccc1NC(=O)Cn1nnc(C(=O)Nc2ccc(C)c(C)c2)c1N,-12.8%,–
CCc1ccc(NS(=O)(=O)c2ccc3[nH]cc(C(=O)NCCc4cccc(C)c4)c(=O)c3c2)cc1,-16.7%,–
COc1ccc(C2Sc3ccccc3NC3=C2C(=O)c2ccccc23)c(OC)c1OC (stereo not given),–,7.27 µM (active)
Cc1ccc2ncc(C(=O)Nc3ccc(OC(F)(F)F)cc3)c(=O)n2c1,-9.44%,–
CC1=Nc2cc(C(=O)NCc3ccc(C)cc3)ccc2Sc2ccc(Cl)cc21,-6.27%,–
Cc1ccc(Nc2c(-c3ccc(C)s3)nc3ccccn23)cc1,-18.5%,–
O=C(Cc1ccccc1)Nc1sc2c(c1C(=O)Nc1ccc(Br)cc1)CCC2,-32.6%,–
Fc1cccc(-n2ncc3c2ncn2nc(-c4ccccc4Cl)nc32)c1,1.98%,–
CCCn1c2ccccc2c2cnn(CC(=O)NCCCOC(C)C)c(=O)c21,-4.77%,–
CCn1c(=O)c2cc(C(=O)NCCc3ccc(Cl)cc3)sc2c2ccccc21,-26.8%,–
CC(=O)c1ccc(N2CCN(C3C(=O)c4ccccc4N3C(C)=O)CC2)cc1 (stereo not given),6.64%,–
CCOc1ccc(N(CC)C(=O)c2noc3c2COc2ccc(C)cc2-3)cc1,-28.9%,–
COc1cccc(NC(=O)C(=O)NCC(c2ccc3c(c2)OCO3)N2CCN(C)CC2)c1 (stereo not given),-29.9%,–
Cc1ccc(C)c(N2CCN(C(=O)Cc3c(C(=O)O)c(C)cn3C)CC2)c1,0.691%,–
O=C(Nc1ccc(F)cc1F)c1ccc2c(=O)n3c(nc2c1)CCCCC3,-12.8%,–
Cc1ccc(-n2c(=O)c3cccnc3n2CC(=O)NCc2ccc(F)cc2)cc1C,-10.6%,–
COc1ccc(N2CCN(Cc3nc4c(c(=O)[nH]c(=O)n4C)n3Cc3ccc(Cl)cc3)CC2)cc1,-16.2%,–
CCOCCCNC(=O)c1ccc2nc(CCc3ccccc3)oc2c1,0.539%,–
